Most compounds without a hit are left out; they make up all but 4.1% or so of the library.
DAX1 inh-1 – DAX1 (NR0B1) inhibition, primary screen | HEK293T StAR-luciferase reporter, SF-1/DAX-1 repression relief | inhibition, % at 6.8 µM | 370,000 compounds, 1.1% hits | AID 652010;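 active means inhibition above the mean over all tested compounds plus 3 SD, cut at about 3.6% in these data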;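 further: 0% = DAX-1 cells with DMSO and 100% = cells lacking DAX-1 with DMSO; higher inhibition means more luminescence from relief of DAX-1 repression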
hgDAF12 agonist – agonists of H. glycines DAF-12 nuclear receptor. activation, % at 6.8 µM. HEK293 GAL4-hgDAF12 UAS-luciferase reporter, agonist luminescence; normalized to butyrate control. 370,000 compounds, 1.8% hits;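 active means activation above a cutoff set at the mean of all screened compounds plus 3 SD, cut at about 10% in these data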;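 further: 0% = DMSO wells and 100% = sodium butyrate wells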
ssDAF12 agonist – S. stercoralis DAF-12 activation, primary screen | HEK293 ssDAF-12/GRIP1 lit1-tk-luc reporter, luminescence; % of 3 µM dafachronic acid response | activation, % at 6.8 µM | 370,000 compounds, 1% hits;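 active means activation above the mean over all tested compounds plus 3 SD, cut at about 0.9% in these data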;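 further: 0% = DMSO-only wells and 100% = 3 µM delta7-dafachronic acid wells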
DAX1 inh-2 – inhibits human nuclear receptor DAX1 | 340,000 compounds, 0.99% hits | P51843 | inhibition, % at 6.75 µM | HEK293 Gal4-DAX1 luciferase reporter, luminescence;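 active means inhibition above the mean over all tested compounds plus 3 SD, cut at about 4.2% in these data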;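 further: 0% = DAX1-transfected cells with DMSO and 100% = empty-vector control cells with DMSO; inhibition shows as a rise in luminescence from relieved DAX1 repression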
hcDAF-12 act – H. contortus DAF-12 activation, primary screen | HEK293 hcDAF-12 lit1-tk-luc reporter, luminescence; 0% DMSO, 100% Δ7-dafachronic acid | activation, % at 6.8 µM | 370,000 compounds, 1.4% hits;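 active means activation above the mean of all tested compounds plus 3 SD, cut at about 5.5% in these data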;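 further: 100% = response to 3 µM Δ7-dafachronic acid high control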
LXRb hcDAF ctr – LXR-beta agonism as hcDAF-12 counter-screen. shares compounds with hcDAF-12 act. HEK293 Gal4-LXR tk-luc reporter, luminescence, 24 h; normalized: DMSO 0%, positive control 100%. activation, % at 6.8 µM. 3,400 tested, under 10 active. AID 743027;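 active means mean percent activation of the reporter above a cutoff set as the average over tested compounds plus their standard deviation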
Target sequence (P55055 whole entry, looked up, the tested form may be a part): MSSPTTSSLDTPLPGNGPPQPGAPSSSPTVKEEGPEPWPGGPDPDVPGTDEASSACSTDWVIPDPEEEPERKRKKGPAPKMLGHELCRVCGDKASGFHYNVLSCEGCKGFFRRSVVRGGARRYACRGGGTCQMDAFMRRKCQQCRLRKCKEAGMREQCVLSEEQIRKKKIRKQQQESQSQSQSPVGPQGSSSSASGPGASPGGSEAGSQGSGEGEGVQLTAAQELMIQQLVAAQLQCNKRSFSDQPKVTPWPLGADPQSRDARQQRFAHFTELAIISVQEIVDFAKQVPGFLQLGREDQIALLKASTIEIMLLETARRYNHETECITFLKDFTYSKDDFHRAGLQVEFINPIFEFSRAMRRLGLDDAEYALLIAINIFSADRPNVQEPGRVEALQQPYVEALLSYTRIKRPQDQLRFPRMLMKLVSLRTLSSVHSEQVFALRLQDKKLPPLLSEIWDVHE
hcDAF12 conf – hcDAF-12 agonism, confirmation assay; shares compounds with hcDAF-12 act; HEK293 hcDAF-12 lit1-tk-luc reporter, luminescence; % of Δ7-dafachronic acid response; activation, % at 6.8 µM; 3,400 compounds, 61% hits;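 active means mean activation across triplicate tests above the threshold derived from the earlier primary screen, cut at about 5.5% in these data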;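 further: 0% = DMSO only wells and 100% = 3 µM Δ7-dafachronic acid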
hgDAF12 conf – hgDAF-12 agonism, confirmation assay; HEK293 GAL4-hgDAF12 luciferase reporter, agonist mode; percent of butyrate response; shares compounds with hgDAF12 agonist; activation, % at 6.8 µM; 3,300 compounds, 80% hits; AID 743050;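 active means mean activation over triplicate wells above the hit cutoff derived from the earlier primary screen, cut at about 11% in these data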;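 further: 0% = DMSO low control and 100% = 2 mM sodium butyrate high control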
LXRb DAF12 ctr – counter-screen for DAF-12 agonists: agonists of human LXR-beta. shares compounds with hgDAF12 agonist. HEK293 Gal4-LXR luciferase reporter, 24 h. activation, % at 6.8 µM. 3,300 tested, under 10 active;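 active means mean activation of the triplicate above a set limit carried over from the primary screen, none filed active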
* hit, by the source's call.

For Cc1cc(NC(=O)c2cc3cccc([N+](=O)[O-])c3[nH]2)ccc1F the results were DAX1 inh-1 2, hgDAF12 agonist 14*, ssDAF12 agonist 0, DAX1 inh-2 9.7*, hcDAF-12 act 7.7*, LXRb hcDAF ctr 1, hcDAF12 conf 7.1*, hgDAF12 conf 13* and LXRb DAF12 ctr 1.
Screening Cc1c(-c2ccc(Br)cc2)nc2ccccn12 returned DAX1 inh-1 4.0*, hgDAF12 agonist 15*, ssDAF12 agonist 1.4*, DAX1 inh-2 1, hcDAF-12 act 8.4*, LXRb hcDAF ctr 1, hcDAF12 conf 7.5*, hgDAF12 conf 15* and LXRb DAF12 ctr 1.
`COc1cccc2c1[C@H](/C=C/c1ccccc1)[C@@H]([C@H](O)COC(C)=O)OC2` gave DAX1 inh-1 -1, hgDAF12 agonist -1, ssDAF12 agonist -2 and hcDAF-12 act -1.
Screening Cc1ccc(/C=N/N2CCN(Cc3ccccc3)CC2)s1 returned DAX1 inh-1 1, hgDAF12 agonist 3, ssDAF12 agonist -1, DAX1 inh-2 2 and hcDAF-12 act 2.
`Nc1ccccc1SCc1cn2ccccc2n1` gave DAX1 inh-1 4.2*, hgDAF12 agonist 14*, ssDAF12 agonist 1.4*, DAX1 inh-2 1, hcDAF-12 act 7.4*, LXRb hcDAF ctr 1, hcDAF12 conf 5, hgDAF12 conf 14* and LXRb DAF12 ctr 0.
For COC(=O)C[C@@H]1CC[C@H]2[C@@H](COc3ccc(NC(=O)Nc4ccccc4)cc3C(=O)N2C)O1 the results were DAX1 inh-1 0, hgDAF12 agonist 1, ssDAF12 agonist -1 and hcDAF-12 act 1.
`O=C(CCc1c[nH]c2ccccc12)Nc1ccc(Oc2cccnc2)cc1` gave DAX1 inh-1 0, hgDAF12 agonist 0, ssDAF12 agonist -1 and hcDAF-12 act -1.
`O=C(Nc1nc2c(s1)CCCC2)c1ccc(Br)o1` gave DAX1 inh-1 2, hgDAF12 agonist 16*, ssDAF12 agonist 1.3*, DAX1 inh-2 0, hcDAF-12 act 13*, LXRb hcDAF ctr 2, hcDAF12 conf 10*, hgDAF12 conf 18* and LXRb DAF12 ctr 1.
`COC(=O)c1sccc1N/N=C/c1cccc(OC)c1O` gave DAX1 inh-1 3, hgDAF12 agonist 19*, ssDAF12 agonist 1.3*, DAX1 inh-2 -2, hcDAF-12 act 12*, LXRb hcDAF ctr 2, hcDAF12 conf 9.0*, hgDAF12 conf 25* and LXRb DAF12 ctr 1.
`COc1cc(OC)cc(-c2nc3ccccc3s2)c1` gave DAX1 inh-1 1, hgDAF12 agonist 17*, ssDAF12 agonist 1, DAX1 inh-2 2, hcDAF-12 act 8.6*, LXRb hcDAF ctr 1, hcDAF12 conf 13*, hgDAF12 conf 15* and LXRb DAF12 ctr 1.
For O=C(Nc1nccs1)c1ccc2ccccc2c1 the results were DAX1 inh-1 3, hgDAF12 agonist 21*, ssDAF12 agonist 2.2*, DAX1 inh-2 3, hcDAF-12 act 17*, LXRb hcDAF ctr 2, hcDAF12 conf 14*, hgDAF12 conf 26* and LXRb DAF12 ctr 1.
Screening C=CCNc1cccc2c1S(=O)(=O)N[C@@H](CC(C)C)CO2 returned DAX1 inh-1 -1, hgDAF12 agonist 0, ssDAF12 agonist -1 and hcDAF-12 act 1.
For Cc1ccc(C(=O)Nc2nc3c(s2)CCCC3)o1 the results were DAX1 inh-1 3.8*, hgDAF12 agonist 13*, ssDAF12 agonist 0, DAX1 inh-2 2, hcDAF-12 act 11*, LXRb hcDAF ctr 2, hcDAF12 conf 7.0*, hgDAF12 conf 16* and LXRb DAF12 ctr 1.
`Cc1ccnc(NC(=O)c2ccc(Br)s2)c1` gave DAX1 inh-1 3, hgDAF12 agonist 20*, ssDAF12 agonist 1.6*, DAX1 inh-2 2, hcDAF-12 act 14*, LXRb hcDAF ctr 1, hcDAF12 conf 9.3*, hgDAF12 conf 17* and LXRb DAF12 ctr 1.
`CCn1c(/C=C/c2ccccc2)nc2ccccc21` gave DAX1 inh-1 3.9*, hgDAF12 agonist 15*, ssDAF12 agonist 1.4*, DAX1 inh-2 0, hcDAF-12 act 11*, LXRb hcDAF ctr 1, hcDAF12 conf 12*, hgDAF12 conf 17* and LXRb DAF12 ctr 1.
CCSc1nnc(NC(=O)c2ccco2)s1 was read as DAX1 inh-1 1, hgDAF12 agonist 4, ssDAF12 agonist -1, DAX1 inh-2 0 and hcDAF-12 act 0.
Screening CCN(CC)S(=O)(=O)c1ccc(C(=O)OCC(=O)Nc2ccc(-c3nc4ccc(C)cc4s3)cc2)cc1 returned DAX1 inh-1 4.0*, hgDAF12 agonist 14*, ssDAF12 agonist 0, DAX1 inh-2 0, hcDAF-12 act 7.6*, LXRb hcDAF ctr 2, hcDAF12 conf 8.9*, hgDAF12 conf 23* and LXRb DAF12 ctr 1.
For CC(=O)NNc1nc(-c2ccccc2)cs1 the results were DAX1 inh-1 0, hgDAF12 agonist 1, ssDAF12 agonist -1, DAX1 inh-2 0 and hcDAF-12 act 4.
Screening COc1cccc(CNC(=O)[C@H]2CCCN2C(=O)[C@H]2CCCN2C(=O)c2cccs2)c1 returned DAX1 inh-1 -1, hgDAF12 agonist -1, ssDAF12 agonist -1 and hcDAF-12 act 2.
For O=C(CC(=O)c1ccncc1)c1ccccc1 the results were DAX1 inh-1 1, hgDAF12 agonist 5, ssDAF12 agonist -1, DAX1 inh-2 0 and hcDAF-12 act 2.
Nc1nc2c(ncn2[C@@H]2O[C@H](C(=O)N[C@H](Cc3ccccc3)C(=O)NCCCc3ccccc3)[C@@H](O)[C@H]2O)c(=O)[nH]1 was read as DAX1 inh-1 0, hgDAF12 agonist 1, ssDAF12 agonist -1 and hcDAF-12 act 0.
Screening CN1CCN(c2cnn(-c3ccccc3)c(=O)c2Br)CC1 returned DAX1 inh-1 1, hgDAF12 agonist 3, ssDAF12 agonist -1, DAX1 inh-2 0 and hcDAF-12 act 0.
Screening CCCS(=O)(=O)NCc1cn2c(C)csc2n1 returned DAX1 inh-1 3.8*, hgDAF12 agonist 15*, ssDAF12 agonist 1.1*, DAX1 inh-2 4, hcDAF-12 act 10*, LXRb hcDAF ctr 0, hcDAF12 conf 4, hgDAF12 conf 6 and LXRb DAF12 ctr 0.

High-throughput results deposited in PubChem by The Scripps Research Institute Molecular Screening Center.
